# Article PMC7862700, “An all-to-all approach to the identification of sequence-specific readers for epigenetic DNA modifications on cytosine”
# How the values were obtained:
# Assay in all cases: DAPPL (digital affinity profiling via proximity ligation, sequencing); 10 mM Tris-HCl pH 7.5, 50 mM NaCl, 1 mM DTT, 4% glycerol, room temperature, 30 min; GST-TFs on glutathione beads, 16-mer random dsDNA library, 0.1% formaldehyde crosslink after washing; high values mean tight binding
# Conditions in all cases: protein: recombinant; tags: N-terminal GST; dsDNA, one strand shown
# FLI1 = target: T1, FLI1 (Homo sapiens, UniProt Q01543 1-452)
# T1 sequence: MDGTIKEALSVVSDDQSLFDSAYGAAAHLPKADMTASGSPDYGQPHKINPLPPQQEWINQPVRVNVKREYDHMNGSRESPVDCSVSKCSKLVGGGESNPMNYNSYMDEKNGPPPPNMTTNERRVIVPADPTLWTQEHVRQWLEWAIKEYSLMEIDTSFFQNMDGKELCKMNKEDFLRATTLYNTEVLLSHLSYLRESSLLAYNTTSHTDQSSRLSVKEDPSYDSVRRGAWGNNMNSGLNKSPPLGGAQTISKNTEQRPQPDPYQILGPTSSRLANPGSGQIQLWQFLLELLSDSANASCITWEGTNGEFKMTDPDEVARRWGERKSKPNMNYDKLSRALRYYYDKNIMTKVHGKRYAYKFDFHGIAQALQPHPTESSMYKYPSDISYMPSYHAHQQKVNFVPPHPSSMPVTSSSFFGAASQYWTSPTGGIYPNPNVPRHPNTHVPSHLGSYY
# Summary of the method: (§1)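 Human transcription factors carrying a GST fusion were produced in yeast, bound to glutathione beads, tagged with DNA barcodes and pooled together with a tag-only sample. Each pool was held with 200 nmole of a random double-stranded 16-mer DNA library in Tris/NaCl/DTT/glycerol buffer for 30 min at room temperature, then washed, crosslinked in 0.1% formaldehyde, proximity-ligated with BsaI/T4 ligase (1 h, 37 °C), PCR-amplified and sequenced on an Illumina NextSeq500. Binding signal is the read frequency of each hexamer for a given factor divided by its frequency in the tag-only sample.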
# ELK1 = target: T2, ELK1 (Homo sapiens, UniProt P19419 1-428)
# T2 sequence: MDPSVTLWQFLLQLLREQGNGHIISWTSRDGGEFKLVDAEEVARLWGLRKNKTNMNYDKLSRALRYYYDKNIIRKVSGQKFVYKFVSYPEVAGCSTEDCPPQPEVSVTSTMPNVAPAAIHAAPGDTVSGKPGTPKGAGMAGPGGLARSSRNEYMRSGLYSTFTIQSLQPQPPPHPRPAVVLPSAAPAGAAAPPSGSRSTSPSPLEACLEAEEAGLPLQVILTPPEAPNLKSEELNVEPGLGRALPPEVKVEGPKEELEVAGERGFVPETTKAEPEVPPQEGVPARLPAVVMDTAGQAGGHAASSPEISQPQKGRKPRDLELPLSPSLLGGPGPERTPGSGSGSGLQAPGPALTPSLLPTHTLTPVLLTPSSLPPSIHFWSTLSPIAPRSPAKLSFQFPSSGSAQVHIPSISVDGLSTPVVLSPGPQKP
# Summary of the method: as §1
# GABPA = target: T3, GABPA (Homo sapiens, UniProt Q06546 1-454)
# T3 sequence: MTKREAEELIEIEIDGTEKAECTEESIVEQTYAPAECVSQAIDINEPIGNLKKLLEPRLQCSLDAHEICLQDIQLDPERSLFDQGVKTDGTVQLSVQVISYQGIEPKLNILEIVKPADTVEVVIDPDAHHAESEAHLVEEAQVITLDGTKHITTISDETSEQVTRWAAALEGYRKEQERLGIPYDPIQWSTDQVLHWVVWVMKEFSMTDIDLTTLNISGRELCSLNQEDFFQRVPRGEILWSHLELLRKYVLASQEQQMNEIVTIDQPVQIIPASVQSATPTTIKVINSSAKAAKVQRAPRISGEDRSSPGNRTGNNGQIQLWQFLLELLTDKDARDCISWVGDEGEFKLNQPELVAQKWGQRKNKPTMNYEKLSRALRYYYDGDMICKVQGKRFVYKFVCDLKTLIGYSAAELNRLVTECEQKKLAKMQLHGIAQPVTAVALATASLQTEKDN
# Summary of the method: as §1
# ERG = target: T4, ERG (Homo sapiens, UniProt P11308 1-479)
# T4 sequence: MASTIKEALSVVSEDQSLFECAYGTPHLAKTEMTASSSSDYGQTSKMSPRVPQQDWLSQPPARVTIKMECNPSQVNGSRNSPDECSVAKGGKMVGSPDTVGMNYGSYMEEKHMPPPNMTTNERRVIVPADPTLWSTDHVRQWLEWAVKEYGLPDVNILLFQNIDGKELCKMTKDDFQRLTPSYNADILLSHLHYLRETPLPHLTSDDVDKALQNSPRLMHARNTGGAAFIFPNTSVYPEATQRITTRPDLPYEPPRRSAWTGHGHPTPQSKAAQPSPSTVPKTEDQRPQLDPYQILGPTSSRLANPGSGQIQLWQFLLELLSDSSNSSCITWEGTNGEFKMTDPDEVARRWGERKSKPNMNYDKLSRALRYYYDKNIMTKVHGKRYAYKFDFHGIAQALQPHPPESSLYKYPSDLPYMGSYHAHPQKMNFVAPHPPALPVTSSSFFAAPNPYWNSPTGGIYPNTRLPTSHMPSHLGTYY
# Summary of the method: as §1
# ELF1 = ELF1 (Homo sapiens, UniProt P32519 1-619)
# Summary of the method: as §1
# EHF = target: T5, EHF (Homo sapiens, UniProt Q9NZC4 1-300)
# T5 sequence: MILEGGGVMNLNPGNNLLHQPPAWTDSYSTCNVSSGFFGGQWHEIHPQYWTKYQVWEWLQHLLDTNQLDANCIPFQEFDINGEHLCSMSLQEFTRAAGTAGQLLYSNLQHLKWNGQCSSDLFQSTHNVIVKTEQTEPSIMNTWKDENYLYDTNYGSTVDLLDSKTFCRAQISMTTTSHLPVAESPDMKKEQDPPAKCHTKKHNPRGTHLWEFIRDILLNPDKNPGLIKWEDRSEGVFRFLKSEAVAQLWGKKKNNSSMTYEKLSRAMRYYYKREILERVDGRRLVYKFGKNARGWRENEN
# Summary of the method: as §1
# SPI1 = SPI1 (Homo sapiens, UniProt P17947 1-270)
# Summary of the method: as §1
# SPIB = SPIB (Homo sapiens, UniProt Q01892 1-262)
# Summary of the method: as §1
# ELK3 = target: T6, ELK3 (Homo sapiens, UniProt P41970 1-407)
# T6 sequence: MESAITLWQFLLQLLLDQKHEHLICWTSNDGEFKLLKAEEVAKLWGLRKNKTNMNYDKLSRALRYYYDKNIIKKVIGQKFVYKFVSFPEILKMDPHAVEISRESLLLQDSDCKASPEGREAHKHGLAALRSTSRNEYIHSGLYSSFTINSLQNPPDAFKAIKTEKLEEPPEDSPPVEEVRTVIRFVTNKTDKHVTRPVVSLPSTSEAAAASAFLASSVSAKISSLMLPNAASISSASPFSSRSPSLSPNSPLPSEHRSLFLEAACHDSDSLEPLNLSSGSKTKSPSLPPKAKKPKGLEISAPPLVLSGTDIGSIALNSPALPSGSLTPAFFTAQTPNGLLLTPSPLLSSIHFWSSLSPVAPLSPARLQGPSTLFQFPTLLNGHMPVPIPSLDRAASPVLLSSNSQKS
# Summary of the method: as §1
# Chain of ELF1 (P32519 whole entry): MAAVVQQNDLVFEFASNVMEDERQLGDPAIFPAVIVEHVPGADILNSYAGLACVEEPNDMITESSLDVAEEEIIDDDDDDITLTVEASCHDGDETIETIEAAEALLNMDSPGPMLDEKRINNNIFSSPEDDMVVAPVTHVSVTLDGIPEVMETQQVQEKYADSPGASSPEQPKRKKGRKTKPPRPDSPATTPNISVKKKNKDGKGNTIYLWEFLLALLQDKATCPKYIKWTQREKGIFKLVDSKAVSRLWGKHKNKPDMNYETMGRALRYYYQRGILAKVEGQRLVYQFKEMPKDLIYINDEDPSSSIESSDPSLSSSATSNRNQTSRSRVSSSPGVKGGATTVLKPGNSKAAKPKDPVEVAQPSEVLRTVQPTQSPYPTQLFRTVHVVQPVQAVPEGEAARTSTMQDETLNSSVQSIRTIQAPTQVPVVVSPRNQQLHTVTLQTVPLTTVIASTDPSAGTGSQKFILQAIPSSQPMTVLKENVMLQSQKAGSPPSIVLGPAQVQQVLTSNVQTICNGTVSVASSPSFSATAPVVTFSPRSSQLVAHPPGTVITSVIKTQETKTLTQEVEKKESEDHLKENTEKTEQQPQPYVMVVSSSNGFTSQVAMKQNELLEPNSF
# Chain of SPIB (Q01892 whole entry): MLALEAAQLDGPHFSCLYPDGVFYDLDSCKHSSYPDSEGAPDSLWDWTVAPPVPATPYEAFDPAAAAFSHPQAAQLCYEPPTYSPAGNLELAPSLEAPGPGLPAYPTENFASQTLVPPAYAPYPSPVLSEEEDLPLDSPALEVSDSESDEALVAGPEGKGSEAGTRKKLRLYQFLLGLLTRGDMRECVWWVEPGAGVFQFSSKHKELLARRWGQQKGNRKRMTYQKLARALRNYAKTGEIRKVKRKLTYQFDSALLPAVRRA
sequence,measurement,setting,value
GTTCGA,binding signal,FLI1,"1.13 fold enrichment (6-mer frequency, TF over GST control)"
same,binding signal,ELK1,"1.12 fold enrichment (6-mer frequency, TF over GST control)"
same,binding signal,GABPA,"1.17 fold enrichment (6-mer frequency, TF over GST control)"
same,binding signal,ERG,"1.07 fold enrichment (6-mer frequency, TF over GST control)"
same,binding signal,ELF1,"1.08 fold enrichment (6-mer frequency, TF over GST control)"
same,binding signal,EHF,"1.14 fold enrichment (6-mer frequency, TF over GST control)"
same,binding signal,SPI1,"1.04 fold enrichment (6-mer frequency, TF over GST control)"
same,binding signal,SPIB,"1.05 fold enrichment (6-mer frequency, TF over GST control)"
same,binding signal,ELK3,"1.15 fold enrichment (6-mer frequency, TF over GST control)"
ACTGGC,binding signal,FLI1,"1.26 fold enrichment (6-mer frequency, TF over GST control)"
same,binding signal,ELK1,"1.12 fold enrichment (6-mer frequency, TF over GST control)"
same,binding signal,GABPA,"1.22 fold enrichment (6-mer frequency, TF over GST control)"
same,binding signal,ERG,"1.11 fold enrichment (6-mer frequency, TF over GST control)"
same,binding signal,ELF1,"1.18 fold enrichment (6-mer frequency, TF over GST control)"
same,binding signal,EHF,"1.1 fold enrichment (6-mer frequency, TF over GST control)"
same,binding signal,SPI1,"1.22 fold enrichment (6-mer frequency, TF over GST control)"
same,binding signal,SPIB,"1.15 fold enrichment (6-mer frequency, TF over GST control)"
same,binding signal,ELK3,"1.21 fold enrichment (6-mer frequency, TF over GST control)"
ATGCAC,binding signal,FLI1,"1.28 fold enrichment (6-mer frequency, TF over GST control)"
same,binding signal,ELK1,"1.33 fold enrichment (6-mer frequency, TF over GST control)"
same,binding signal,GABPA,"1.33 fold enrichment (6-mer frequency, TF over GST control)"
same,binding signal,ERG,"1.2 fold enrichment (6-mer frequency, TF over GST control)"
same,binding signal,ELF1,"1.3 fold enrichment (6-mer frequency, TF over GST control)"
same,binding signal,EHF,"1.21 fold enrichment (6-mer frequency, TF over GST control)"
same,binding signal,SPI1,"1.3 fold enrichment (6-mer frequency, TF over GST control)"
same,binding signal,SPIB,"1.34 fold enrichment (6-mer frequency, TF over GST control)"
same,binding signal,ELK3,"1.34 fold enrichment (6-mer frequency, TF over GST control)"
ATGTTG,binding signal,FLI1,"1.31 fold enrichment (6-mer frequency, TF over GST control)"
same,binding signal,ELK1,"1.26 fold enrichment (6-mer frequency, TF over GST control)"
same,binding signal,GABPA,"1.22 fold enrichment (6-mer frequency, TF over GST control)"
same,binding signal,ERG,"1.26 fold enrichment (6-mer frequency, TF over GST control)"
same,binding signal,ELF1,"1.35 fold enrichment (6-mer frequency, TF over GST control)"
same,binding signal,EHF,"1.21 fold enrichment (6-mer frequency, TF over GST control)"
same,binding signal,SPI1,"1.3 fold enrichment (6-mer frequency, TF over GST control)"
same,binding signal,SPIB,"1.18 fold enrichment (6-mer frequency, TF over GST control)"
same,binding signal,ELK3,"1.21 fold enrichment (6-mer frequency, TF over GST control)"
AGATGC,binding signal,FLI1,"1.13 fold enrichment (6-mer frequency, TF over GST control)"
same,binding signal,ELK1,"1.14 fold enrichment (6-mer frequency, TF over GST control)"
same,binding signal,GABPA,"1.05 fold enrichment (6-mer frequency, TF over GST control)"
same,binding signal,ERG,"1.11 fold enrichment (6-mer frequency, TF over GST control)"
same,binding signal,ELF1,"1.04 fold enrichment (6-mer frequency, TF over GST control)"
same,binding signal,EHF,"1.08 fold enrichment (6-mer frequency, TF over GST control)"
same,binding signal,SPI1,"1.08 fold enrichment (6-mer frequency, TF over GST control)"
same,binding signal,SPIB,"1.09 fold enrichment (6-mer frequency, TF over GST control)"
same,binding signal,ELK3,"1.01 fold enrichment (6-mer frequency, TF over GST control)"
ACCCTC,binding signal,FLI1,"1.2 fold enrichment (6-mer frequency, TF over GST control)"
same,binding signal,ELK1,"1.27 fold enrichment (6-mer frequency, TF over GST control)"
same,binding signal,GABPA,"1.15 fold enrichment (6-mer frequency, TF over GST control)"
same,binding signal,ERG,"1.1 fold enrichment (6-mer frequency, TF over GST control)"
same,binding signal,ELF1,"1.13 fold enrichment (6-mer frequency, TF over GST control)"
same,binding signal,EHF,"1.1 fold enrichment (6-mer frequency, TF over GST control)"
same,binding signal,SPI1,"1.12 fold enrichment (6-mer frequency, TF over GST control)"
same,binding signal,SPIB,"1.14 fold enrichment (6-mer frequency, TF over GST control)"
same,binding signal,ELK3,"1.31 fold enrichment (6-mer frequency, TF over GST control)"
TATAGC,binding signal,FLI1,"1.2 fold enrichment (6-mer frequency, TF over GST control)"
same,binding signal,ELK1,"1.22 fold enrichment (6-mer frequency, TF over GST control)"
same,binding signal,GABPA,"1.26 fold enrichment (6-mer frequency, TF over GST control)"
same,binding signal,ERG,"1.2 fold enrichment (6-mer frequency, TF over GST control)"
same,binding signal,ELF1,"1.21 fold enrichment (6-mer frequency, TF over GST control)"
same,binding signal,EHF,"1.17 fold enrichment (6-mer frequency, TF over GST control)"
same,binding signal,SPI1,"1.16 fold enrichment (6-mer frequency, TF over GST control)"
same,binding signal,SPIB,"1.18 fold enrichment (6-mer frequency, TF over GST control)"
same,binding signal,ELK3,"1.1 fold enrichment (6-mer frequency, TF over GST control)"
ATCCGA,binding signal,FLI1,"1.1 fold enrichment (6-mer frequency, TF over GST control)"
same,binding signal,ELK1,"1.17 fold enrichment (6-mer frequency, TF over GST control)"
same,binding signal,GABPA,"1.2 fold enrichment (6-mer frequency, TF over GST control)"
same,binding signal,ERG,"1.31 fold enrichment (6-mer frequency, TF over GST control)"
same,binding signal,ELF1,"1.15 fold enrichment (6-mer frequency, TF over GST control)"
same,binding signal,EHF,"1.17 fold enrichment (6-mer frequency, TF over GST control)"
same,binding signal,SPI1,"1.08 fold enrichment (6-mer frequency, TF over GST control)"
same,binding signal,SPIB,"1.32 fold enrichment (6-mer frequency, TF over GST control)"
same,binding signal,ELK3,"1.32 fold enrichment (6-mer frequency, TF over GST control)"
